Laboratory results published in PubChem BioAssay (NCI).
Values joined by “and” are separate entries in the source; they are usually repeats but may differ in a detail not shown here. Identical values can stand only once. This is part of a sample that, as a whole, favours compounds with a hit. Of some 79,000 tested, about 15% had one in any assay. Some structures have more than one record in an assay (separate samples or runs), and their calls can disagree. Active and inactive are the calls of the source. No stated cut-off is given here; in the data, active means growth inhibition above about 70%; inactive means the rest.

How the values were obtained:
[1] = NCI Yeast Anticancer Drug Screen. Data for the rad50 strain (AID 155);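 further: 0% = growth of vehicle-only cultures of the same strain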; details: S. cerevisiae rad50 strain growth inhibition; at 50.0 µM; stronger effect = higher value
Outline: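 Readout: growth inhibition relative to vehicle-treated cultures. Compound exposure was carried out in a genetically defined yeast strain deficient in DNA damage repair.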

[2] = NCI Yeast Anticancer Drug Screen. Data for the mec2-1 strain (AID 157); details: S. cerevisiae mec2-1 strain, at 50.0 µM, stronger effect = higher value
Outline: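 Mutant yeast (mec2-1) grown with compound; growth inhibition relative to vehicle control reported.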

[3] = NCI Yeast Anticancer Drug Screen. Data for the sgs1 mgt1 strain (AID 161);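 further: 0% = growth of cultures given vehicle only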; details: S. cerevisiae sgs1 mgt1 strain, at 50.0 µM, stronger effect = higher value
Outline: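 Yeast cells carrying a defined DNA-repair defect were exposed to test compounds. Growth inhibition was measured relative to vehicle-treated controls.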

[4] = NCI Yeast Anticancer Drug Screen. Data for the cln2 rad14 strain (AID 165);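 further: 0% = growth equal to vehicle treated cultures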; details: S. cerevisiae cln2 rad14 strain, at 50.0 µM, stronger effect = higher value
Outline: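 Readout is yeast growth inhibition versus vehicle-treated controls, using a strain with cln2 and rad14 alterations exposed to compound.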

[5] = NCI Yeast Anticancer Drug Screen. Data for the bub3 strain (AID 167); details: S. cerevisiae bub3 mutant strain, at 50.0 µM, stronger effect = higher value
Outline: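 Readout: yeast growth inhibition, expressed relative to vehicle-only wells. The test organism is a mutant strain from a panel with lesions in DNA repair or checkpoint genes.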

[6] = NCI Yeast Anticancer Drug Screen. Data for the mlh1 rad18 strain (AID 175); details: S. cerevisiae mlh1 rad18 strain growth inhibition; at 50.0 µM; stronger effect = higher value
Outline: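 Genetically defined yeast (DNA repair-deficient) exposed to compounds; growth inhibition determined relative to vehicle.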

Measured: growth inhibition

CC(C)(C)OC(=O)C1CCON1C1OC(C(O)CO)C2OC(C)(C)OC21 (stereo not given)
inactive: [1] -3.45% and 48.1% | [2] 7.85% and 43% | [3] 2.4% and 57.9% | [4] -8.25% and 19% | [5] 13.2% and 38.5% | [6] 10.8% and 59.4%

N=C(N)SCCc1ccccn1
inactive: [1] -30.3% and -8.8% | [2] -27.9% and -24.2% | [3] -35.1% and -28% | [4] -16.1% and -19.4% | [5] -44% and -39.1% | [6] -18.4% and -1.55%

O=C(O)/C=C/c1ccccc1
inactive: [1] 15.1% and 41.8% | [2] 16.6% and 2.4% | [3] 27.5% and 7.65% | [4] 14.8% and 7.35% | [5] 4.1% and 19.3% | [6] 22.2% and 31.9%

CC1(C)OC2OC(C(COS(C)(=O)=O)OS(C)(=O)=O)C(OS(C)(=O)=O)C2O1 (stereo not given)
inactive: [1] 15.7% and -9.65% | [2] 2.6% and 9.75% | [3] 37.9% and 10.2% | [4] 16.4% and 20.6% | [5] 5.9% and 1.45% | [6] 16.2% and 8%

CCCCNC(=S)NCCCC
inactive: [1] -6.45% and -1.4% | [2] 9.9% and 8% | [3] -11% and 19.2% | [4] -32% and -17.5% | [5] 1.15% and -4.35% | [6] -2.4% and 17.3%

CC1(O)C(=O)OC(CO)C1O (stereo not given)
inactive: [1] 1.4% and 7.1% | [2] 1.6% and 7.15% | [3] -3.45% and -1% | [4] -15.8% and -6.6% | [5] -5.65% and 2.4% | [6] 5.1% and 3.25%

O=c1c(I)c[nH]cc1I
inactive: [1] -12.1% and -3.2% | [2] -15.9% and 14.1% | [3] -24.1% and 4.45% | [4] 3.35% and 22.6% | [5] -9.4% and 15.7% | [6] 22.2% and 14.8%

O=C(O)C1OC1C(=O)O (stereo not given)
inactive: [1] -24.1% and -0.45% | [2] -30.2% and -4.6% | [3] -23.9% and -5.4% | [4] -39.7% and -23.8% | [5] -21.5% and -5.95% | [6] -10.4% and 13.7%

CN(C)C
inactive: [1] 17.1% and 2.45% | [2] -30.6% and -27.2% | [3] 10.4% and -17.1% | [4] -3.8% and -97.7% | [5] 9.8% and -21.9% | [6] 7.8% and -135%

Cc1ccc(C(=O)/C=C/c2ccc3c(c2)OCO3)cc1
inactive: [1] -6.75% and 8.6% | [2] 16% and -4.7% | [3] 13.6% and 21.4% | [4] -8.95% and -1.75% | [5] 29.4% and 25.3% | [6] 15.4% and 37%

COC1OCC(OC(=O)c2ccccc2)C(OC(=O)c2ccccc2)C1OC(=O)c1ccccc1 (stereo not given)
inactive: [1] 7.5% and 19.6% | [2] 1.15% and -3.25% | [3] 15.7% and -3.7% | [4] 19.5% and -0.3% | [5] -1.55% and -3.65% | [6] 6.15% and -8.55%

Nc1ccc(CCc2ccc(N)cc2)cc1
inactive: [1] 2.95% and -24.4% | [2] -6.85% and -19.4% | [3] -34.4% and -18.4% | [4] -48.5% and -20.8% | [5] 7.35% and -18.9% | [6] 12.2% and -8.65%

C[N+](C)(C)CCOC(=O)c1ccccc1CBr
inactive: [1] -10.6% and 52.1% | [6] 3.95% and 64.9%
40.9% (inactive) and 97.7% (active): [4]
35.5% (inactive) and 99.2% (active): [5]
22.8% (inactive) and 96.6% (active): [2]
16.8% (inactive) and 85.9% (active): [3]

O=c1[nH]c2[nH]c(=S)[nH]c(=S)c2[nH]1
inactive: [1] -19.7% and 13.8% | [2] 8.45% and -2.5% | [3] -17.5% and -4.85% | [4] 13.8% and -41.7% | [5] -24.7% and -10.8% | [6] -20.1% and -0.3%

O=C(O)c1cc(N=C=S)ccc1-c1c2ccc(=O)cc-2oc2cc(O)ccc12
inactive: [1] 6.3% and 32.9% | [2] 3.7% and 31.5% | [3] -4.85% and 15.3% | [4] 6% and 16.6% | [5] -9.75% and -4.1% | [6] 4.95% and 45.9%

COc1ccc2c(c1)-c1nn(CCCN(C)C)c3ccc([N+](=O)[O-])c(c13)N2
76.2% (active) and 67.2% (inactive): [1]
inactive: [2] 8% and 12.3% | [3] 23.9% and -28.4% | [4] 10.7% and 20.6% | [5] 27.8% and -60.1% | [6] 39.7% and 28.5%

COC1OC2COC(c3ccccc3)OC2C(OC(C)=O)C1OC(C)=O (stereo not given)
inactive: [1] 15.4% and 5.85% | [2] 10.2% and 6.9% | [3] 2.1% and 4.05% | [4] 2.4% and 2.9% | [5] 38.8% and 10% | [6] 19.9% and -14.9%

COc1ccc2c(=O)oc3c(OC)cc(CCN(C)C)c4c(=O)oc1c2c34
inactive: [1] 62.9% and -8.15% | [2] -0.55% and -23.4% | [3] 0.35% and -57.6% | [4] 4.3% and -24.4% | [5] 20.2% and -43.8% | [6] 25.4% and -30.3%

C=CC/C(=N\OS(=O)(=O)O)SC1OC(CO)C(O)C(O)C1O (stereo not given)
inactive: [1] 2.2% and 4.75% | [2] -30.6% and -21.5% | [3] -0.75% and -20.6% | [4] 13.4% and 7.4% | [5] -14% and -30.2% | [6] -14.9% and -10.7%

COc1ccccc1/C=C/C(=O)O
inactive: [1] 30.8% and 25.7% | [2] -7.85% and 14.2% | [3] -5.2% and -7.85% | [4] -7.8% and -13.9% | [5] 3.95% and 10.9% | [6] -22.4% and 6.65%

COC1OC(COC(=O)c2ccc([N+](=O)[O-])cc2)C2OC12 (stereo not given)
inactive: [1] 7.6% and -6.95% | [2] -7.95% and -1% | [3] 8.7% and 1.4% | [4] 17.2% and 28.4% | [5] 27.2% and -2.85% | [6] 7.95% and 8.15%

CCCCOC(=O)c1ccc(O)cc1
inactive: [1] 25.4% and 23% | [2] -2.95% and -1.8% | [3] 8.7% and -6.55% | [4] 3.55% and -11.2% | [5] 8.75% and 33.6% | [6] 23.4% and 48%

O=C(O)/C=C/c1c2ccc(=O)cc-2oc2cc(O)ccc12
inactive: [1] -9.9% and 0.5% | [2] -21.8% and 29.6% | [3] 15.1% and 17.6% | [4] 21.2% and 7.05% | [5] -8.15% and 17.1% | [6] 4.65% and -5.95%

COc1cc2c(cc1OC)C(=O)C1COC(=O)C1C2 (stereo not given)
inactive: [1] -17% and 0.6% | [2] -18.8% and -11.5% | [3] -8.7% and 14.8% | [4] -11.9% and 5.05% | [5] -6.2% and -4.85% | [6] 0.55% and 12.2%

C/C(=N\NC(N)=O)c1ccc(Cl)cc1
inactive: [1] 27.9% and 9.05% | [2] 10.8% and -3.65% | [3] 2% and -6.25% | [4] 9.6% and -8.65% | [5] -4.15% and 6% | [6] 7.3% and 10.7%
